Experimental data reported in PubChem BioAssay AID492998 (Southern Research Specialized Biocontainment Screening …, 2010).
Among all 2,300 compounds or so, about 550 (24%) were called active. The rule behind the calls is not given here. The list is a sample of the results. Where a call stands in place of a potency, no number is given. Potency and affinity values are given separately.

Test: Vero E6 cell cytotoxicity, dose response, cytotoxicity control for non-replicating M. tuberculosis project, secondary assay (AID 492998)
Conditions: series mostly up to 20 µM

| Compound | outcome |
| --- | --- |
| CCOc1cccc2cc(C(=O)Nc3nccs3)c(=O)oc12 | inactive |
| O=C(CN1CCC(NC(=O)c2cccc(F)c2)CC1)Nc1ccc(Br)cc1 | inactive |
| CC(=O)N1N=C(c2ccccc2)OC1c1ccc([N+](=O)[O-])s1 (stereo not drawn) | inactive |
| Cc1onc(-c2ccccc2)c1C(=O)Nc1nnc(COc2ccc(Cl)cc2)s1 | inactive |
| O=C(N/N=C/c1ccc(Br)s1)c1ccncc1 | inactive |
| Cc1ccc(/C=N/NC(=O)c2ccncc2)s1 | inactive |
| O=C(Nc1ccccc1)c1cc2ccccc2o1 | inactive |
| CN(C)Cc1ccccc1Sc1ccc(Br)cc1 | inactive |
| CC(C)(NO)/C(=N\O)c1ccccc1 | inactive |
| CCCOC(=O)c1ccc(-c2ccc(C=O)o2)cc1 | inactive |
| Cc1ccc2nc3c(c(N)c2c1)CCN3c1ccccc1 | inactive |
| C=C(C)C1Cc2c(C)nn(-c3nc(C)cc(C)n3)c2C1 (stereo not drawn) | inactive |
| CCc1nnc(N/N=C/c2ccc(-c3ccc([N+](=O)[O-])cc3)o2)n1N | inactive |
| Cc1cccc(NC(=O)COC(=O)c2cc3ccccc3oc2=O)c1 | inactive |
| CCOc1cccc2cc(C(=O)NCc3ccccc3)c(=N)oc12 | inactive |
| Cc1ccc(N=Nc2c(C)[nH]n(C(N)=S)c2=O)cc1C | inactive |
| COc1cccc(NC(=O)c2ccc(-c3ccc([N+](=O)[O-])cc3)o2)c1 | inactive |
| O=C(c1ccc(-c2ccc([N+](=O)[O-])cc2)o1)N1CCN(S(=O)(=O)c2cccs2)CC1 | inactive |
| COc1ccccc1C(=O)OCC(=O)Nc1ccc(Cl)cn1 | inactive |
| CC(C)(C)NC(=O)c1ccc(NC(=O)c2ccccc2-c2ccccc2C(=O)O)cc1 | inactive |
| CN1CCC(O)(c2ccc(Cl)cc2)C(C(=O)c2ccc(Cl)cc2)C1 (stereo not drawn) | inactive |
| Cc1nnc(NC(=O)c2ccc3ccccc3c2)o1 | inactive |
| O=C(Cn1cc([N+](=O)[O-])nc1[N+](=O)[O-])N1CCN(c2ccccc2)CC1 | inactive |
| N/C(=N/OC(=O)c1ccc(Cl)cc1)c1ncc([N+](=O)[O-])s1 | inactive |

| Compound | outcome |
| --- | --- |
| Cc1nc(Cl)nc(N(C)c2ccccc2)c1[N+](=O)[O-] | inactive |
| Cc1cc(C=C2C(=O)NC(=S)NC2=O)c(C)n1C1CCCC1 | inactive |
| CSc1nc2ccc(NC(=O)C3CC(=O)N(Cc4ccccc4)C3)cc2s1 (stereo not drawn) | inactive |
| CC1CCN(CCc2nc3cc(NC(=O)COc4ccc(Cl)cc4)ccc3n2C)CC1 | inactive |
| NC(=S)n1[nH]c(-c2ccc([N+](=O)[O-])cc2)c(N=Nc2ccc(O)cc2)c1=O | inactive |
| COC(=O)c1ccc(CSc2nnc(-c3ccncc3)o2)o1 | inactive |
| CCOC(=O)COc1ccc(/C=C2\NC(=S)N(CC)C2=O)cc1 | inactive |
| FC(F)(F)c1ccc(NCCc2ccccc2)nc1 | inactive |
| O=C(COc1ccc(F)cc1)N/N=C/c1cccc2cccnc12 | inactive |
| O=C1/C(=C/c2cccs2)COc2ccccc21 | inactive |
| Brc1ccc(OCCCCN2CCCCC2)cc1 | inactive |
| Cc1occc1C(=O)N/N=C/C(Br)=C\c1ccccc1 | inactive |
| O=C(CN1CCCCC1)Nc1nnc(-c2ccc([N+](=O)[O-])cc2)s1 | inactive |
| N#Cc1nc(-c2cccs2)oc1NCCc1ccccc1 | inactive |
| COc1cc(N=c2ssnc2Cl)cc(OC)c1OC | inactive |
| O=C1Nc2cc(C(=O)NCCCN3CCOCC3)ccc2S/C1=C/c1cccc(Cl)c1 | inactive |
| N=c1n(CCN2CCCCC2)c2ccccc2n1CC(=O)c1ccc(Cl)c(Cl)c1 | inactive |
| COCCOC(=O)c1c(C)oc2ccc(OC(=O)c3ccco3)cc12 | inactive |
| O=C(Nc1ncc(Cc2ccccc2)s1)C1=NCCN1 | inactive |
| OCC#CCSc1nnc(-c2ccc(Br)cc2)o1 | inactive |
| CCN(CC)c1ccc2c(c1)oc(=O)c1c(Cl)cc(=O)oc12 | inactive |
| CN(CCOCCOc1ccc(F)cc1)Cc1ccccc1 | inactive |
| CCCCOC(=O)Cn1c(-c2ccccc2)nc2ccccc2c1=O | inactive |
| CCOC(=O)c1cc(-c2csc(COc3ccc(Cl)cc3)n2)on1 | inactive |

| Compound | outcome |
| --- | --- |
| NC(=O)C1CCN(C2CC(=O)NC2=O)CC1 (stereo not drawn) | inactive |
| CCC(C)n1c(=S)[nH]c2ccccc2c1=O (stereo not drawn) | inactive |
| Nc1ccc2nc3c(c(Cl)c2c1)CCCC3 | inactive |
| O=C(CCSc1nnc(-c2ccncc2)o1)Nc1ccc(Cl)cc1 | inactive |
| CCOC(=O)C(C)(C)n1nnc(-c2ccc([N+](=O)[O-])cc2)n1 | inactive |
| CCC1(O)CC(c2ccccc2)=NN1C(=O)c1ccccc1F (stereo not drawn) | inactive |
| Cc1cc(=O)n2cccc(O)c2n1 | inactive |
| O=C(NNc1nc2cc3c(cc2s1)OCCO3)c1ccccc1 | inactive |
| C/C(CC(=O)Nc1ccc(N(C)C)cc1)=N\NC(=O)c1ccncc1 | inactive |
| NC(=O)c1cccnc1Nc1cccc(F)c1 | inactive |
| CN(C)CCNc1c2c(c(C#N)c3nc4ccccc4n13)CCCC2 | inactive |
| CN(C)CCCn1c(=O)n(C2CCCCC2)c(=O)c2c3c(sc21)CCCCC3 | inactive |
| COc1cc(/C=N/Nc2ccc(Cl)c(C(=O)O)c2)ccc1OC(=O)c1cccs1 | inactive |
| CC1=NN(C(=O)c2csc(C)c2C)C(O)(C(F)(F)F)C1 (stereo not drawn) | inactive |
| O=C(CCc1ccccc1F)N1CCN(c2ccccc2)CC1 | inactive |
| Cc1cc(/C=N\NC(=O)c2cccs2)c(C)n1-c1ccc2ncccc2c1 | inactive |
| O=c1cc(-c2ccccc2Cl)oc2c([N+](=O)[O-])c(O)cc(O)c12 | inactive |
| C/C(=N\NC(=O)c1ccncc1)c1cc2ccccc2oc1=O | inactive |
| CC1CCN(C(=O)COC(=O)c2cc3ccccc3cc2O)CC1 | inactive |
| O=C(CCc1ccccc1)NC1C2CC3CC(C2)CC1C3 (stereo not drawn) | inactive |
| C/C(=N/NC(=O)c1cccc(C)c1)c1c(O)cc(C)oc1=O | inactive |
| O=C(NC(=S)NCCc1ccccc1)c1ccccc1 | inactive |
| C/C(=N\NC(=O)c1cccc(Cl)c1)C1C(=O)c2ccccc2C1=O | inactive |
| O=C1/C(=C/C=C/c2ccccc2)Oc2c1ccc(O)c2CN1CCN(CCO)CC1 | inactive |

| Compound | outcome |
| --- | --- |
| O=C(COC(=O)C1CC2C=CC1C2)Nc1ccccc1 (stereo not drawn) | inactive |
| COC(=O)c1cc2c(ccc3ccccc32)oc1=O | inactive |
| COc1ccc(-c2cc(=O)oc(-c3cccc(C)c3)n2)cc1 | inactive |
| Cc1nn(-c2ccccc2)nc1C(=O)c1c(C)[nH]n(-c2ccccc2)c1=O | inactive |
| O=C(OCc1c(Cl)cccc1Cl)c1ccccn1 | inactive |
| CCOC(=O)c1ccc(COC(=O)c2cc3ccccc3oc2=O)o1 | inactive |
| CC(=O)NCCOC(=O)Nc1sc(=S)n(C)c1C | inactive |
| CC1CCN(C(=O)C2COc3ccccc3O2)CC1 (stereo not drawn) | inactive |
| Cc1csc(=Nc2cccnc2)n1CC1CCCCC1 | inactive |
| CNC(=O)COC(=O)c1ccc(-c2nc3ccccc3s2)s1 | inactive |
| CC(C)N1CCc2c(sc(NC(=O)CCS(=O)(=O)c3ccccc3)c2C#N)C1 | inactive |
| COCCCC1CCN(Cc2nc(-c3ccccc3)no2)CC1 | inactive |
| CC(C)(C)c1ccc(S(=O)(=O)NNC(=O)c2cc3ccccc3[nH]2)cc1 | inactive |
| CC(C)(C)CC(=O)NC(=S)NCc1ccco1 | inactive |
| CCOC(=O)COc1cc(N)c(Cl)cc1Cl | inactive |
| CCn1cc(C(=O)NC(C)C23CC4CC(CC(C4)C2)C3)cn1 (stereo not drawn) | inactive |
| Cc1ccc(S(=O)(=O)N2CCC(C(=O)OCc3ccccc3)CC2)cc1C | inactive |
| COc1ccc2c([N+](=O)[O-])c(N3CCCC3)[nH]c2c1 | inactive |
| Cc1ccc(OCCCCn2ccnc2)c([N+](=O)[O-])c1 | inactive |
| CCCc1cc(NCCCn2ccnc2)n2nc(C)c(-c3ccccc3)c2n1 | inactive |
| Fc1ccc(-c2ccc(CNCc3ccccn3)o2)cc1Cl | inactive |
| Clc1ccc(-c2ccc(CNCc3ccccn3)o2)cc1 | inactive |
| Clc1cccc(-c2ccc(CNCc3ccccn3)o2)c1 | inactive |
| O=C(Oc1ccccc1)c1cc2ccccc2o1 | inactive |

| Compound | outcome |
| --- | --- |
| Cc1cc(C(=O)NNc2ccc(Cl)cc2)no1 | inactive |
| COc1cccc(C(=O)C2CCCN(CC3=Cc4cc(OC)ccc4OC3)C2)c1 (stereo not drawn) | inactive |
| N/C(=N\OC(=O)c1cccs1)c1ccccc1 | inactive |
| C=CCN(CC=C)C(=O)Cc1ccc(F)cc1 | inactive |
| O=[N+]([O-])c1ccc(Nc2ccccc2O)c2nonc12 | inactive |
| Cc1ccc2[nH]c(C)c(CCNC(=O)c3cc4cc([N+](=O)[O-])ccc4oc3=O)c2c1 | inactive |
| CC(NC(=O)c1cc2cc(Br)ccc2oc1=N)c1ccccc1 (stereo not drawn) | inactive |
| CCOCCOC(=O)COc1ccc2c(-c3ccccc3)cc(=O)oc2c1 | inactive |
| CC1=NN(C(=O)c2ccc(C)o2)C(O)(c2ccccc2)C1 (stereo not drawn) | inactive |
| O=C(NC1CCCC1)c1nc2c(nnn2Cc2cccc(Cl)c2)c(=O)[nH]1 | inactive |
| N=c1oc2ccccc2cc1C(=O)NC1CCCCCC1 | inactive |
| CC(=O)c1ccc(-n2cc(-c3ccc(C(C)(C)C)cc3)[n+]3c2SCCC3)cc1 | inactive |
| O=C(NCC(c1cccs1)N1CCOCC1)c1cc([N+](=O)[O-])cc([N+](=O)[O-])c1 (stereo not drawn) | inactive |
| COc1ccc([N+](=O)[O-])c(S(=O)(=O)c2ccc(Cl)cc2)n1 | inactive |
| COC(=O)CCCCCN1C(=O)/C(=C\c2ccncc2)SC1=S | inactive |
| COc1ccc(-c2noc(-c3cc4ccccc4oc3=O)n2)cc1 | inactive |
| CCN(CC)c1ccc2cc(C(=O)NCc3ccc(F)cc3)c(=N)oc2c1 | inactive |
| COc1ccccc1OCC(=O)N/N=C/C=C/c1ccc([N+](=O)[O-])o1 | inactive |
| COc1ccccc1NC(=O)c1cnc(SC)nc1 | inactive |
| O=C(Nc1nc2c(Cl)cccc2s1)c1ccc([N+](=O)[O-])o1 | inactive |
| Cc1ccccc1NC(=O)c1nc[nH]c1C(=O)NCc1ccccc1 | inactive |
| O=C(Nc1ccccc1F)c1ccc(Br)o1 | inactive |
